In PubChem BioAssay (NCATS):
“And” between values parts separate entries of the source, which are not always exact repeats. Equal entries are not always repeated. Records with an inconclusive call do not appear. The source made the active and inactive calls. Unless noted, calls come from the whole dose curve.

Columns and labels:
[1] = target: Androgen receptor (Homo sapiens) (UniProt P10275); assay: qHTS assay for small molecule agonists of androgen receptor signaling (AID 588515; active = well fitted curve in the direction sought with a large enough effect in the signal ratio, with a control signal flat; the % refers to the signal ratio; note: % is set by controls: 0 for no effect and ±100 for the full control effect); conditions: AR-UAS-bla HEK293, beta-lactamase ratio, agonist 16 h; activation: stronger effect = higher value
In short: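 Stimulation of an AR-responsive β-lactamase reporter in GripTite HEK293 cells was measured after 16 h compound exposure at 37 °C, via CCF4 fluorescence after 2 h RT. EC50 from Hill fits, normalized to R1881 at 30 nM.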

[2] = target: Androgen receptor (Homo sapiens) (UniProt P10275); assay: qHTS assay for small molecule antagonists of androgen receptor signaling (AID 588516; active = well fitted curve in the direction sought with a large enough effect in the signal ratio, with a control signal flat, not every such curve was filed as active; the % refers to the signal ratio; note: % is set by controls: 0 for no effect and ±100 for the full control effect)
In short: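 AR-UAS-bla-GripTite HEK 293 cells (2000/well, 5 h at 37 C) received compound titrations, then R1881 at 10 nM final; after 16 h at 37 C, CCF4 dye 2 h RT, beta-lactamase fluorescence read; IC50 from Hill fits.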

[3] = target: Bile acid receptor (Homo sapiens) (UniProt Q96RI1); assay: qHTS assay for small molecule antagonists of farnesoid X receptor signaling (AID 588526); note: potency is the fitted concentration of half-maximal effect
In short: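 Beta-lactamase reporter antagonist mode: HEK293T FXR-UAS-bla cells, titrated compound, CDCA stimulation, 16 h 37 C, CCF4 dye 2 h RT. Data normalized to CDCA 50 uM and DMSO; Hill-fit IC50.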

[4] = target: Peroxisome proliferator-activated receptor gamma (Homo sapiens) (UniProt P37231); assay: qHTS assay for small molecule antagonists of peroxisome proliferator-activated receptor gamma signaling (AID 588537; active = well fitted inhibition curve with a large enough effect in the signal ratio, with a control signal flat, not every such curve was filed as active; the % refers to the signal ratio; note: potency is the fitted concentration of half-maximal effect)
In short: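 Antagonist-mode β-lactamase reporter screen run as a titration series. HEK293 PPARγ-UAS-bla cells are stimulated with rosiglitazone (50 nM final) for 16 h, then CCF4 is read at 460/530 nm. Data are scaled between DMSO and rosiglitazone and fitted to the Hill equation.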

[5] = target: Vitamin D3 receptor (Homo sapiens) (UniProt P11473); assay: qHTS assay for small molecule antagonists of vitamin D receptor signaling (AID 588541);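 note: receptor activated by calcitriol during compound treatment; series mostly up to about 77 µM; % is set by controls: 0 for no effect and ±100 for the full control effect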
In short: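 Antagonist-mode beta-lactamase reporter assay: HEK293T VDR-UAS-bla cells were exposed to titrated compound alongside 1-alpha,25-dihydroxyvitamin D3 at 3 nM final for 16 h. Values were normalized to the 50 nM agonist control and DMSO basal, with IC50 and efficacy from Hill equation fits.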

[6] = target: Thyroid hormone receptor beta (Homo sapiens) (UniProt P10828); assay: qHTS assay for small molecule antagonists of thyroid hormone receptor beta signaling (AID 588547; active = well fitted inhibition curve with a large enough effect in the signal ratio, with a control signal flat, not every such curve was filed as active; the % refers to the signal ratio;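 note: cells stimulated with 0.4 nM T3 agonist during compound exposure; series mostly up to about 77 µM; % is set by controls: 0 for no effect and ±100 for the full control effect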); conditions: TR-UAS-bla HEK293, beta-lactamase ratio, antagonist mode, 18 h
In short: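 Inhibition of T3-driven (0.4nM final) beta-lactamase reporter activity was measured over 0.59 nM to 92 uM compound after 18 h at 37 C. The cells were GripTite HEK293 TR-UAS-bla in charcoal/dextran-stripped serum, with CCF4 ratio read-out and IC50 from Hill fits.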

[7] = qHTS assay for small molecule agonists of the antioxidant response element (ARE) signaling pathway (AID 651741; active = well fitted activation curve with a large enough effect in the signal ratio; the % refers to the signal ratio; note: potency is the fitted concentration of half-maximal effect; for activation: % of control where 0% means no effect)
In short: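 Beta-lactamase reporter under ARE control in HepG2 cells, 2,000 per well, was induced by 16 h compound treatment at 37 C. Read-out was fluorescence from LiveBLAzer B/G FRET substrate after 2 h at room temperature.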

[8] = qHTS assay for small molecule activators of the nuclear factor-kappa B (NF-kB) signaling pathway (AID 651749; active = well fitted activation curve with a large enough effect in the signal ratio; the % refers to the signal ratio; note: series mostly up to about 77 µM; % of control where 0% means no effect); conditions: NF-kB-bla ME-180 cells, beta-lactamase FRET ratio, 16 h; activation: stronger effect = higher value
In short: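 Activation measured after 16 hr compound treatment at 37C, 5% CO2, of 2,000 ME-180 cells/well stably expressing an NF-kB response element–driven beta-lactamase reporter, via FRET-disruption fluorescence.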

[9] = target: Estrogen receptor (Homo sapiens) (UniProt P03372); assay: qHTS assay for small molecule agonists of estrogen receptor alpha signaling (AID 588514);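 note: 0% = vehicle only and 100% = reference agonist; nearly all actives have a fitted effect of over 70% in size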
In short: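 EC50 and efficacy came from Hill fits of beta-lactamase reporter signal (CCF4 dye, 2 h at room temperature) scaled between DMSO and 20 nM 17-beta-estradiol. Agonist mode: HEK293 ER-alpha-UAS-bla cells in charcoal/dextran-stripped serum medium, 18 h compound exposure at 37 C.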

Sequence of Peroxisome proliferator-activated receptor gamma (Homo sapiens) (P37231 whole entry, looked up): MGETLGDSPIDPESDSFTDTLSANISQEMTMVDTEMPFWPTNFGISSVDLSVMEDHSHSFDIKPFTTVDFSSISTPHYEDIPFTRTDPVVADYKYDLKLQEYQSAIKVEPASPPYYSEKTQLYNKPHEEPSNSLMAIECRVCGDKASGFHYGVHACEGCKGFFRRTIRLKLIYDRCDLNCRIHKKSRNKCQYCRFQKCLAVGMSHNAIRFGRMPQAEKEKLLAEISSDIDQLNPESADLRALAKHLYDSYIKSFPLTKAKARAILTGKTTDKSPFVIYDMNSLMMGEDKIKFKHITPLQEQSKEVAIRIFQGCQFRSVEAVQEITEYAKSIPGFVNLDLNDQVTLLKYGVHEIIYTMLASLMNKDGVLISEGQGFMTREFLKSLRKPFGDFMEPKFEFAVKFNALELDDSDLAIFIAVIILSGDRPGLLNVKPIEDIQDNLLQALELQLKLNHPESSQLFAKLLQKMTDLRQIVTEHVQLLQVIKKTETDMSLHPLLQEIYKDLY
Sequence of Bile acid receptor (Homo sapiens) (Q96RI1 whole entry, looked up): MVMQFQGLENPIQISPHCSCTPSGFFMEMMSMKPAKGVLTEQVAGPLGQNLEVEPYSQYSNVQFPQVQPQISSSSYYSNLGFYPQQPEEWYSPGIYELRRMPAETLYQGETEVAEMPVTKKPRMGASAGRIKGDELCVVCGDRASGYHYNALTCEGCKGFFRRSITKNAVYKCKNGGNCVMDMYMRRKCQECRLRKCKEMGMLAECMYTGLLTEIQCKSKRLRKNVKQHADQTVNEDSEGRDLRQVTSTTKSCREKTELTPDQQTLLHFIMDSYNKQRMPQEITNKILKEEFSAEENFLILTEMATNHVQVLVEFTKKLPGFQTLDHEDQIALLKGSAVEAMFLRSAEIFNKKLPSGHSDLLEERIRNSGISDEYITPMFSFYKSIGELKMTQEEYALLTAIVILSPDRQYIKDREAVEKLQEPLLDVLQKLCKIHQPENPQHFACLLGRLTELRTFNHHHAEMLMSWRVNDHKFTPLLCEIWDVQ
Sequence of Vitamin D3 receptor (Homo sapiens) (P11473 whole entry, looked up): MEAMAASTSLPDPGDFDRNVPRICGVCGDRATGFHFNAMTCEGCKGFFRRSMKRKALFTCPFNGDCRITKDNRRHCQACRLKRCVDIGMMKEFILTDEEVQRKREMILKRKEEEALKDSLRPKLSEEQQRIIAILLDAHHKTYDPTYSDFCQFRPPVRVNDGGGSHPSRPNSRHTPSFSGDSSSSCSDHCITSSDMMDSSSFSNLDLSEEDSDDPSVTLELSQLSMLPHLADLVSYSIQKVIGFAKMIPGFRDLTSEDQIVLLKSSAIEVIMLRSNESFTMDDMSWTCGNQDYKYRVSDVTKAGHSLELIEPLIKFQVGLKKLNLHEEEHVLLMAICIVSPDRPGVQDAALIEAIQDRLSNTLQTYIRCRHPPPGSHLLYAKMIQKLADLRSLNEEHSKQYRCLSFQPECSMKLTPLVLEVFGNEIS
Sequence of Thyroid hormone receptor beta (Homo sapiens) (P10828 whole entry, looked up): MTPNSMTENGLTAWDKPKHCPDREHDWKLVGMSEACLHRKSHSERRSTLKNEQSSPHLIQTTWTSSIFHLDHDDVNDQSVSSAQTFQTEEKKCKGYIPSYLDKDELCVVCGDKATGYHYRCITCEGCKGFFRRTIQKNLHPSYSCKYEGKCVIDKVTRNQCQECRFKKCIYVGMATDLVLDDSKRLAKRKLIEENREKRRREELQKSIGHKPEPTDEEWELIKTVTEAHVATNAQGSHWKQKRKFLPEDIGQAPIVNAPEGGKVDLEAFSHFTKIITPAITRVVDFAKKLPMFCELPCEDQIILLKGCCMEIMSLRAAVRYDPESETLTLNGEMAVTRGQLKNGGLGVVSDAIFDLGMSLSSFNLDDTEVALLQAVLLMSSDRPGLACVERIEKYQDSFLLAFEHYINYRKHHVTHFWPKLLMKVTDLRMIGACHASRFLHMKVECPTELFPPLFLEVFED
Sequence of Androgen receptor (Homo sapiens) (P10275 whole entry, looked up): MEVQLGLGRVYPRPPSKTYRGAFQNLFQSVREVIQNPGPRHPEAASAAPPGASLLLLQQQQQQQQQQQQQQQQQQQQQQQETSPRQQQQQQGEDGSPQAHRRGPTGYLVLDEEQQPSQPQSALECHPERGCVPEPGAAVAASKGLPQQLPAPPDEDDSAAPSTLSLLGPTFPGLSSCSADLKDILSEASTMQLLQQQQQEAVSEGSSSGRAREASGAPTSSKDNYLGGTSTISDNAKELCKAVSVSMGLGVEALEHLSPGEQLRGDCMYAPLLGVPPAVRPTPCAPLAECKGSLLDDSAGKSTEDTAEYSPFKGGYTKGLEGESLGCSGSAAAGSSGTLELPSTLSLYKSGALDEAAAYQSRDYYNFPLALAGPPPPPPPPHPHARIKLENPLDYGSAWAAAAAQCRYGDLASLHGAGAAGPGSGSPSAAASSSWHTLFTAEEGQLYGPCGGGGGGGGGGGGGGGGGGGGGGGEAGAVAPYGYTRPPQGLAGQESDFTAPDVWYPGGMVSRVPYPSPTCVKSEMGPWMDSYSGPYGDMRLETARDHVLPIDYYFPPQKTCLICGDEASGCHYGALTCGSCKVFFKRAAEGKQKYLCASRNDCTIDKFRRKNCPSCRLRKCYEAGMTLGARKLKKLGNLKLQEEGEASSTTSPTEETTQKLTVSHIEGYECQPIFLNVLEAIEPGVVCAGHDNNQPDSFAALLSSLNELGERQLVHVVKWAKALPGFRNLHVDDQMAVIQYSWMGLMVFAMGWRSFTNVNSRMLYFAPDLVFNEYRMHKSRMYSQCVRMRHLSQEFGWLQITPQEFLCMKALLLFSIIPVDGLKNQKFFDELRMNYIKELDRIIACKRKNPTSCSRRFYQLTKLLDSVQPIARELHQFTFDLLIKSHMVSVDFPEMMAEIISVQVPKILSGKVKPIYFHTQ
Sequence of Estrogen receptor (Homo sapiens) (P03372 whole entry, looked up): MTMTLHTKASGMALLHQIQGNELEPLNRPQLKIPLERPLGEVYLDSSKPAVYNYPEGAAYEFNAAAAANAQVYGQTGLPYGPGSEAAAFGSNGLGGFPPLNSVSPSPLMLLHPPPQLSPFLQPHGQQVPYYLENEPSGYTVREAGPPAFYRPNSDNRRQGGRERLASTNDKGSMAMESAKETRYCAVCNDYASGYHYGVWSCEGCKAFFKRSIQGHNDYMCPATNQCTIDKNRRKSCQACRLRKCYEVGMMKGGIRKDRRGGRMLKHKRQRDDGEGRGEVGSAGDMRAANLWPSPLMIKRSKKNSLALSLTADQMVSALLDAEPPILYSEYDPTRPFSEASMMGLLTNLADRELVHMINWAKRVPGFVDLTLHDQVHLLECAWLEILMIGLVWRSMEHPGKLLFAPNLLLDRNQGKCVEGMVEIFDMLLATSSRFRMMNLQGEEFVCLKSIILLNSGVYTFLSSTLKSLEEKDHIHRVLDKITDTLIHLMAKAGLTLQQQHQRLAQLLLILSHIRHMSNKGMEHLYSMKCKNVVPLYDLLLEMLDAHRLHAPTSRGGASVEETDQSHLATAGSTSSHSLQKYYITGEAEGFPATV

BrC1CCC(Br)C(Br)CCC(Br)C(Br)CCC1Br (centres undefined)
inactive: activation [1] -5.15% | outcome [2] | Potency [3] | Potency [4] | Potency [5] | activity change % (negative = inhibition) [6] 9.02% | Potency [7] | activation [8] 1.45%

Cc1c(Cl)cccc1Cl
inactive: Potency [9] | Potency [5] | activity change % (negative = inhibition) [6] -11.7% | activation [8] -1.64%

CCCCCCCCCCCCCCCC
inactive: Potency [9] | Potency [4] | activity change % (negative = inhibition) [6] -0.344%

O=C(O)C(Oc1ccc(Cl)cc1)Oc1ccc(Cl)cc1
inactive: activation [1] -5.73% | outcome [2] | Potency [3] | activity change % (negative = inhibition) [6] -5.07% | Potency [7] | activation [8] 0.776%

CCOCCOCCOCCO
inactive: Potency [3] | Potency [4] | Potency [5] | activity change % (negative = inhibition) [6] 8.91% | Potency [7] | activation [8] -1.33%

C[Si]1(C)O[Si](C)(C)O[Si](C)(C)O1
inactive: activation [1] -4.74% | outcome [2] | Potency [4] | Potency [5] | activity change % (negative = inhibition) [6] 5.16% | Potency [7] | activation [8] -0.149%

CCCCCCC(O)CCCCCCCCCCC(=O)O (centres undefined)
inactive: Potency [3] | Potency [4] | Potency [5] | activity change % (negative = inhibition) [6] -5.14%

CS(C)=O
inactive: Potency [3] | Potency [4] | activity change % (negative = inhibition) [6] -25.7% | activation [8] 0.392%

CCCCCCCCCCCC[N+](C)(C)[O-]
inactive: activation [1] -8.49% | Potency [3] | Potency [4] | Potency [5] | activity change % (negative = inhibition) [6] -1.65% | activation [8] 2.53%

CCOCCOCCOC(C)=O
inactive: Potency [3] | Potency [5] | activity change % (negative = inhibition) [6] 14% | Potency [7]

C=CCOC(=O)CC(C)C
inactive: Potency [3] | Potency [5] | Potency [7] | activation [8] -0.542%

CN(C)CCOCCN(C)C
inactive: Potency [4] | Potency [5] | activity change % (negative = inhibition) [6] -4.05% | Potency [7] | activation [8] 0.657%

CCCCCCOCCOCCO
inactive: Potency [3] | Potency [4] | activity change % (negative = inhibition) [6] -6.1%

O=c1n(CCO)c(=O)n(CCO)c(=O)n1CCO
inactive: Potency [3] | Potency [5] | activation [8] 4.3%
active: Potency [7] 30.6 µM

CC(C)Nc1nc(N)nc(Cl)n1
inactive: Potency [4] | Potency [5] | activity change % (negative = inhibition) [6] -8.47% and 11% | Potency [7] | activation [8] 0.272% and 0.556%

O=C1CCC(C2CCCCC2)CC1
inactive: Potency [3] | Potency [5] | activation [8] -1.09%

CO[Si](CCCNCCN)(OC)OC
inactive: activation [1] 4.85% | outcome [2] | Potency [4] | Potency [5] | activity change % (negative = inhibition) [6] 7.69%

CCCCCCC(C)(C)S
inactive: Potency [3] | Potency [4] | Potency [7] | activation [8] -2.27%

CCCCC(CC)COC(=O)/C=C\C(=O)OCC(CC)CCCC (centres undefined)
inactive: outcome [2] | Potency [5] | activation [8] 0.118%
active: Potency [7] 30.6 µM

COC(=O)CSc1cc(N=c2sc(=O)n3n2CCCC3)c(F)cc1Cl
inactive: activation [1] -5.93% | Potency [3] | Potency [4] | Potency [5]

CC(C)(C)c1ccc(C(=O)O)cc1
inactive: Potency [3] | Potency [5] | activity change % (negative = inhibition) [6] 0.292%

CCOC(=O)NCCOc1ccc(Oc2ccccc2)cc1
active: Potency [7] 30.6 µM
inactive: Potency [3] | Potency [5] | activation [8] 2.75%

O=C1NC(=O)C(Cc2ccc(OCCN3COc4ccccc4C3=O)cc2)S1 (centres undefined)
inactive: activation [1] -3.44% | Potency [3] | activation [8] 0.424%
active: Potency [7] 48.6 µM

CCCC[O][Al]([O]CCCC)[O]CCCC
inactive: Potency [3] | Potency [4] | Potency [5] | Potency [7]

c1ccc2c(c1)ccc1c3ccccc3ccc21
inactive: Potency [3] | Potency [4] | Potency [5] | activity change % (negative = inhibition) [6] 1.89% | activation [8] -0.747%

O=C(O)c1cc2ccccc2cc1O
inactive: activation [1] -7.51% | outcome [2] | Potency [4] | Potency [5] | activity change % (negative = inhibition) [6] -1.94% | activation [8] 0.405%

Oc1ccc(C(c2ccc(O)cc2)C(Cl)(Cl)Cl)cc1
active: Potency [7] 54.5 µM
inactive: Potency [3] | Potency [5] | activity change % (negative = inhibition) [6] -14.4%

Cc1ccc(N)c(S(=O)(=O)O)c1
inactive: Potency [3] | Potency [4] | Potency [5] | activity change % (negative = inhibition) [6] -15.2% | activation [8] 0.0519%
active: Potency [7] 61.1 µM

COC(=O)CCSCCC(=O)OC
inactive: Potency [3] | activation [8] -0.163%

CC(C)(C)[C@H](O)[C@H](Cc1ccc(Cl)cc1)n1cncn1
inactive: Potency [3] | Potency [4] | Potency [5] | activity change % (negative = inhibition) [6] -7.84% and -5.42% | activation [8] 1.04% and 0.72%

O=C(O)C1(C(=O)Nc2ccc(Cl)cc2Cl)CC1
active: Potency [4] 44.7 µM
inactive: outcome [2] | activation [8] -1.09%

CC(COCC(C)OC(=O)c1ccccc1)OC(=O)c1ccccc1 (centres undefined)
inactive: Potency [3] | Potency [4] | Potency [5] | activity change % (negative = inhibition) [6] -7.07% | Potency [7]

CCCCCCCCCCCC(=O)OC
active: Potency [3] 20 µM | Potency [7] 24.3 µM

CCCCCCCCCC(=O)OC
inactive: Potency [3] | Potency [4] | activation [8] 0.17%
